The structures appear in SMILES notation. Screen size: about 360,000 compounds; about 3,100 (0.86%) were called active. The entries come from a sample that favours actives as a whole. Unmarked numbers belong to inactive results.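 Rule for the calls: active = inhibition or corrected inhibition above about 18%, plus a signal ratio from 0.5 to 1.5 (limit read from the data, passing the limit was not always enough); inactive = the rest.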

For this assay, the target named is Neuropilin-1 (Homo sapiens) (UniProt O14786). As to the kind of experiment: modulators of CendR peptide binding to NRP-1, primary screen, biochemical, fluorescence polarization, uHTS (AID 602438). As to conditions: FAM-RPARPAR peptide binding to NRP-1, fluorescence polarization; at 25 µM; active compounds read high.
Sequence of Neuropilin-1 (Homo sapiens) (O14786 whole entry, looked up): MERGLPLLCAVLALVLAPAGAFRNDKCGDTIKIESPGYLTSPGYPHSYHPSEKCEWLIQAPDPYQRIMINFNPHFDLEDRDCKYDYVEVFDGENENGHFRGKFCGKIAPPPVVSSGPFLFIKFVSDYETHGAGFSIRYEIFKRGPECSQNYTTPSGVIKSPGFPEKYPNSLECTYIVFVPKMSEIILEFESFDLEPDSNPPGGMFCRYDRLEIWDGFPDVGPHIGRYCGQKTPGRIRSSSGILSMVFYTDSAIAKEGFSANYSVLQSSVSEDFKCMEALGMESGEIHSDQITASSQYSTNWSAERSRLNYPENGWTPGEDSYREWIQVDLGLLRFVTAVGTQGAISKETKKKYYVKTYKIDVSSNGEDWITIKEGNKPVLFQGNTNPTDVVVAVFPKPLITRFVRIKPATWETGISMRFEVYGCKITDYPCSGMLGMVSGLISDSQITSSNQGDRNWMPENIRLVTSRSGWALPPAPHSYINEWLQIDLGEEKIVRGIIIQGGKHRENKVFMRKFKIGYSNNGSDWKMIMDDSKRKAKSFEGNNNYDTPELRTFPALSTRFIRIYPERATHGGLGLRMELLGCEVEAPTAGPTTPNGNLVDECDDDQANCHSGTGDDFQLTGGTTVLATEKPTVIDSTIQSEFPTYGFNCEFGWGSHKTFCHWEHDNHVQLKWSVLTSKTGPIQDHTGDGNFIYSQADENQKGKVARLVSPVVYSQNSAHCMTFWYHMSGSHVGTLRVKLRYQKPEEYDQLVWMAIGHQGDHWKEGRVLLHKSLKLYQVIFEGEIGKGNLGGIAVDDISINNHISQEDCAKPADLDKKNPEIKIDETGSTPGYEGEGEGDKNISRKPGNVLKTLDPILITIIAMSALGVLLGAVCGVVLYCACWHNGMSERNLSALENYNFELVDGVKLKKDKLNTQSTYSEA
Turning to `Cc1noc(C)c1CSc1nc2cc(S(=O)(=O)N3CCOCC3)ccc2o1`, the inhibition is 21.4% (active).

For the compound `CCOC(=O)c1c(NC(=O)COC(=O)c2ccc(S(=O)(=O)C(F)F)cc2)sc(C(=O)N(C)C)c1C`, the inhibition is -19.4%.

Turning to `COc1ccc(Cl)cc1NC(=O)NC(C)C(C)(C)C` (stereo unspecified), the inhibition is -1.8%.

On to `Cc1ccn2c(c1)nc(=O)c1cc(S(=O)(=O)N3CCC(C)CC3)ccc12`, for which the inhibition was -3.9%.

Take `Cc1cc(Cl)c2oc(C(=O)NC(C)c3ccncn3)c(C)c2c1` (stereo unspecified): the inhibition is 1.3%.

For the compound `O=C(CS(=O)(=O)c1ccc(C(F)(F)F)cn1)NNC(=O)c1ccccc1`, the inhibition was -6.4%.

Regarding `Cc1ccc2c(c1)C1C[N+](C)(CC(=O)c3ccccc3)CCC1N2C(=O)c1ccccc1Cl` (stereo unspecified), the inhibition was 5.2%.

Regarding `Nc1cccc(-c2cncc(N3CCN(Cc4ccccn4)CC3)n2)c1`, the inhibition was 1.6%.

As to `CC1Cc2ccccc2N1CC(=O)Nc1ccc(S(N)(=O)=O)cc1` (stereo unspecified), the inhibition was 3.7%.

As for `O=C(NCc1ccco1)c1ccc(NS(=O)(=O)c2cccc([N+](=O)[O-])c2)cc1`, the inhibition is 6.8%.

For the compound `CCCN(CC1CC1)C(=O)COC(=O)c1ccc(C)cc1O`, the inhibition is -9.9%.

Take `COc1ccc(NS(=O)(=O)c2ccc(Oc3c(C#N)cccc3C#N)cc2)cc1`: the inhibition is 6.6%.

On to `CC1(C(=O)Nc2ccc3c(c2)OCCO3)CN(S(C)(=O)=O)CC(=O)N1Cc1cccc(F)c1` (stereo unspecified), for which the inhibition was -4.8%.

As to `COc1nc(-c2ccc(Cl)cc2)ccc1-c1noc(-c2cccs2)n1`, the inhibition is 49.1% (active).

On to `Cc1ccc(Cl)cc1N1CCN(C(=O)c2cccc3c(=O)c(C)c(-c4ccccc4)oc23)CC1`, for which the inhibition was 31% (active).

For the compound `Cc1ccc(S(=O)(=O)NC2(C(F)(F)F)NC(=O)N(CCc3ccccc3)C2=O)cc1` (stereo unspecified), the inhibition is 11.7%.

`O=C(O)C(c1ccccc1)C1(O)CCCCC1` (stereo unspecified): the inhibition was -0.6%.

Take `C=C(C)CSc1nc(N)c2c3c(sc2n1)CCC3`: the inhibition is -0.3%.

With `CC1C(=O)N(Cc2ccccc2)c2ccccc2N1C(=O)c1ccccc1` (stereo unspecified), the inhibition was 1.5%.

As to `CCOC(=O)C1=CCC(c2ccc(F)cc2)N(S(=O)(=O)c2ccc(C)cc2)C1` (stereo unspecified), the inhibition was 19.9% (active).

On to `CCCCc1c(-c2ccc(Br)cc2)ncn1CCc1ccccc1OC`, for which the inhibition is 12.7%.

For the compound `Cc1ccc(S(=O)(=O)N(CC(=O)NCCSC2CCCCC2)c2ccccc2F)cc1`, the inhibition was -1.5%.

Take `COc1ccc(-c2nonc2NC(=O)c2oc3ccc(F)cc3c2C)cc1OC`: the inhibition was 30.3% (active).

For `C=CCn1nc(-c2ccccc2)c2c(C)onc2c1=O`, the inhibition was -1.4%.

Consider `CCCCN1CCNC1=S`, for which the inhibition was -6.7%.

In the case of `Cc1n[nH]c(=O)c2c(NC(=O)COC(=O)c3ncc(Cl)c(Cl)c3Cl)oc(C)c12`, the inhibition is 4.1%.

`CCCCn1nnnc1C(c1ccccc1)N1CCN(c2ccccc2OC)CC1` (stereo unspecified): the inhibition is -6.7%.

As for `O=C1CC2(CCCCC2)Oc2ccc(OCC(=O)N3CCOCC3)cc21`, the inhibition was 0.6%.

Consider `O=C(C1CCN(CC2CCCCC2)CC1)N1CCCC1`, for which the inhibition is 10.7%.

As to `O=C(Cc1ccccc1Cl)N1CCOCC1`, the inhibition is 45.9% (active).

Take `CCOc1cc(/C=N/NC(=O)c2ccncc2)cc(Br)c1O`: the inhibition was 2.3%.

Regarding `O=C(O)c1ccc(NC(=O)c2ccc(COc3ccc(Cl)cc3)o2)cc1`, the inhibition is -6.7%.

Turning to `COc1cccc(-n2cc3c(c2-c2ccccc2)c(=O)n(C)c(=O)n3C)c1`, the inhibition was -0.7%.

For the compound `Cn1cccc1Cc1nnc(SCC(=O)NCc2ccc3c(c2)OCO3)n1CCc1ccccc1`, the inhibition was -7.4%.

On to `CN(C)/C(=N\OC(=O)c1ccccc1)c1nonc1N`, for which the inhibition was 2%.

Turning to `CCOc1cnc(C(=O)NNC(=O)c2ccccc2Br)o1`, the inhibition was 6.1%.

Turning to `CCOc1cc(CNCCN(C)C)c(Cl)cc1OCC(=O)NCCc1ccccc1`, the inhibition was -1.5%.

Consider `Cc1ccc(S(=O)(=O)N2CCC(=O)N([C@H](COCc3ccccc3)Cc3ccccc3)CC2)cc1`, for which the inhibition is -15.7%.

In the case of `CC(Oc1cccc(Cl)c1)C(=O)NC1CC(C)(C)NC(C)(C)C1` (stereo unspecified), the inhibition is 24.2% (active).

For `CCOC(=O)[C@@H]1[C@H]2COc3cc(OC)ccc3[C@@H]2N2C(=O)N(c3cccc(C)c3)C(=O)[C@@]12C`, the inhibition is 4.4%.

For `CC(=O)N1CC2(C)CN(C(C)=O)CC(C)(C1)C2=O`, the inhibition is 11.7%.

In the case of `Cc1ccc(CC2CC(=O)N(c3ccc4c(c3)OCCO4)C2=O)cc1` (stereo unspecified), the inhibition is 4.8%.

With `Cc1cc(CNC(=O)C2CCC(=O)N(CCc3ccc(Cl)cc3)C2)no1` (stereo unspecified), the inhibition is 28.7% (active).

Turning to `Cc1ccc(C(CC(=O)O)NC(=O)c2ccc(S(=O)(=O)N3CCCC3)cc2)cc1` (stereo unspecified), the inhibition is -5.6%.

Turning to `COC(=O)c1onc(-c2c(OC)cc(OC)cc2OC)c1C(=O)OC`, the inhibition is 2.6%.

For the compound `Cc1cccc(C)c1NC(=O)CN1CCN(c2ccc(F)cc2)CC1`, the inhibition is 19.5% (active).

For the compound `CCN(Cc1ccncc1)C(=O)CCc1ccccc1`, the inhibition is 9.5%.

For the compound `CCN(C(=O)COC(=O)c1ccccc1O)c1cccc2ccccc12`, the inhibition is 6.5%.

Consider `C[C@H]1CN([C@@H](C)CO)C(=O)Cc2cc(NC(=O)Cc3ccccc3)ccc2O[C@H]1CN(C)S(=O)(=O)c1cccs1`, for which the inhibition was 0.6%.

In the case of `COCCN1C(=O)N[C@@H](CCc2ccccc2)[C@H](C(C)=O)[C@H]1C`, the inhibition was 23.7% (active).

For `O=C1/C(=C/c2cccs2)CCC1C1CCCC1` (stereo unspecified), the inhibition was 2.8%.

As to `Nn1c(SCC(=O)NC2CCCC2)nnc1-c1ccccc1F`, the inhibition was 6.4%.

Regarding `O=C1C=C(NCCNc2c(F)c(F)c(CO)c(F)c2F)CCC1`, the inhibition is -0.5%.

For `COc1cc(/C=C/C2=CC(C)(C)NC(=S)N2)cc(OC)c1OC`, the inhibition is 3.9%.

With `CC1(C)C2CC[C@]3(C)C(CC=C4[C@@H]5C[C@@](C)(CO)CC[C@]5(C(=O)O)CC[C@]43C)[C@@]2(C)CC[C@@H]1O` (stereo partly specified), the inhibition was -11.3%.

As to `COCCOC(=O)C1=C(C)Nc2nc(C)nn2C1c1ccccc1` (stereo unspecified), the inhibition was 36.8% (active).

For `Cn1c(=O)cc(OCCCC(=O)N2CCN(c3ccccn3)CC2)c2ccccc21`, the inhibition was -0.5%.

In the case of `Cc1coc2c(O)cc3c(c12)OC1(N2CCCCC2)C(=O)NCCCC31` (stereo unspecified), the inhibition was 26.1% (active).

As to `CCCn1c2ccccc2c2cnn(CC(=O)NCCCN3CCCCC3CC)c(=O)c21` (stereo unspecified), the inhibition was 29.4% (active).

In the case of `Cc1nn2cc(-c3ccc(Cl)cc3)cnc2c1Br`, the inhibition is 4%.

Take `CC1CC1C(=O)OCC(=O)Nc1cccc(F)c1` (stereo unspecified): the inhibition was 5.8%.

As to `COc1ccccc1C1C(C(N)=O)=C(C)Nc2nc(CCCO)nn21` (stereo unspecified), the inhibition is 3.8%.

For `COc1cccc(CNC(=O)[C@@H]2CCCN2C(=O)[C@@H]2CCCN2C(=O)c2ccccc2)c1`, the inhibition is -6.2%.

As to `CCOC(=O)N1CCN(CC(=O)n2c(C)c(C)c3ccccc32)CC1`, the inhibition was 4.2%.

For `CN(CC(=O)NCCc1ccc(S(N)(=O)=O)cc1)CC(=O)Nc1ccc(F)c(F)c1F`, the inhibition is 7.4%.

In the case of `O=C(N/N=C/c1ccco1)c1csc2c1CCCC2`, the inhibition was 26.9% (active).

Regarding `CC(C)Cc1nc(Nc2ccc(S(=O)(=O)N3CCCC3)cc2)c2nnn(Cc3ccccc3)c2n1`, the inhibition was -9.8%.

Take `N#CC(C(N)=O)=C1CCC2(CC1)OCCCCO2`: the inhibition is -11%.

With `COc1ccc(C(C(=O)NCc2ccccc2)n2c(=O)c(-c3ccccc3)nc3ccccc32)cc1` (stereo unspecified), the inhibition was -0.4%.

In the case of `Cc1cc(Nc2ccc(C)c(C)c2)n2ncnc2n1`, the inhibition is 4.8%.

With `COc1cccc(C2/C(=C(/O)c3ccc(F)cc3)C(=O)C(=O)N2CCN(C)C)c1` (stereo unspecified), the inhibition is 4%.

Consider `CCOc1ccc(NC(=O)COc2ccc(C(=O)NC3CCCc4ccccc43)cc2OC)cc1` (stereo unspecified), for which the inhibition was -6.4%.

On to `Cc1nc(-c2ccc(F)cc2)c(CC(=O)N(C)CC(=O)Nc2c(C)cccc2C)s1`, for which the inhibition was -11.9%.

For `COc1ccccc1C(=O)COC(=O)CNS(=O)(=O)c1ccc(NC(C)=O)cc1`, the inhibition was 5.5%.

For `CN1c2ccc(C=O)c3c(C=O)ccc(c23)N(C)C1(C)C`, the inhibition was 56.9% (active).

For `COc1ccc(CN2C3CCCC2CC(NC(=O)c2cccc(F)c2)C3)cc1` (stereo unspecified), the inhibition is -2.7%.

As to `Cc1cc(=O)oc2c(C)c(OCC(=O)NCCc3ccc(S(N)(=O)=O)cc3)ccc12`, the inhibition is -18.3%.

On to `O=C(C(NS(=O)(=O)c1cccc2nsnc12)c1ccccc1)N1CCN(c2ccccc2)CC1` (stereo unspecified), for which the inhibition was 3.4%.

`Cc1ccc(C(=O)N/N=C\c2cc(Br)c(Br)o2)cn1`: the inhibition was 28.3% (active).

Turning to `CN(C)C(=O)COC(=O)c1cccc(S(=O)(=O)N2CC3(C)CC2CC(C)(C)C3)c1` (stereo unspecified), the inhibition was 9.7%.

Turning to `Cc1cc(=O)oc2c(C)c(OC(C)C(=O)NC3CCN(Cc4ccccc4)CC3)ccc12` (stereo unspecified), the inhibition is 12.6%.

`CCn1c(C)nc2cc(C(=O)NNS(=O)(=O)c3ccc(C)cc3C)ccc21`: the inhibition is -7%.

Regarding `CC(=O)c1c(N)n(C)c(=O)n(C)c1=O`, the inhibition was 5.8%.

Turning to `Cc1ccc(CC2CC(=O)N(c3nc(C)cc(C)n3)C2=O)cc1` (stereo unspecified), the inhibition was 13.2%.

For `CCOC(=O)N1CCN(C(=O)Cn2cnc3ccccc3c2=O)CC1`, the inhibition was 3.1%.

Turning to `COc1cccc(N(C(=O)c2ccn[nH]2)C2(C(=O)Nc3c(C)cccc3C)CCCCC2)c1`, the inhibition is 20.6% (active).

Consider `CC(=O)C1=CCC(c2ccccc2)N(S(=O)(=O)c2ccc(C)cc2)C1` (stereo unspecified), for which the inhibition is -3.9%.

As to `CC(C)COC(=O)C1C2C=CC3(CN(C(C)c4ccc(Br)cc4)C(=O)C13)O2` (stereo unspecified), the inhibition is 27.4% (active).

`CC1O[C@H](OC2C(COC3OC(CO)C(O)[C@H](O)C3O)OC(OC3CC[C@]4(C)C(CC[C@@]5(C)[C@@H]4C=C[C@]46OC[C@@]7(CCC(C)(C)C[C@H]74)C(O)C[C@@]56C)C3(C)C)C(O)C2O)C(O)C(O)C1O` (stereo partly specified): the inhibition was 23.7% (active).

Turning to `Cc1ccc(C)c(NC(=O)C(c2ccccc2)N2CCN(CC(=O)NC3CC3)CC2)c1` (stereo unspecified), the inhibition was -1.3%.

In the case of `Cc1ccc(-c2ccc(C3=CC(=O)CC(C)(C)C3=O)cc2)cc1`, the inhibition is 4.5%.

Source of the values: PubChem BioAssay AID602438 (Sanford-Burnham Center for Chemical Genomics, 2012).
